Screens (PubChem)
Rows were chosen to be rich in hits. Some 3.2% of all compounds tested hit in one or more screens of this group.
EphB4 antag – blocks human EphB4 binding to ephrin-B2. P54760. EphB4 LBD / TNYL-RAW-Alexa532 peptide, fluorescence polarization. inhibition, % at 7 µM. 97,000 tested, 0.15% active;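 active means inhibition above the screen-wide mean inhibition plus 3 SD, cut at about 15% in these data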;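 further: 0% = DMSO wells and 100% = excess unlabeled TNYL-RAW peptide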
ERa coact pot – ER-alpha (human) coactivator binding potentiation | TR-FRET ERalpha-LBD/SRC-Cy5 coactivator binding, 2 h; 100 = basal binding, no effect | P03372 | coactivator binding (% of control), % at 25.6 µM | AID 639 | 86,000 tested, 1.3% active; in the data active means activity above about 200%;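 further: binding measured in presence of low estradiol as agonist stimulus; 0% = peptide alone without receptor and 100% = receptor with peptide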
Calb biofilm kill – kills Candida albicans biofilms; 85,000 tested, 0.14% active; inhibition, % at 6 µM; C. albicans biofilm + clotrimazole, Alamar Blue;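 active means inhibition above 20%; inactive means inhibition below 20%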;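 further: preformed 24 hr biofilms exposed to compound for 48 hr; 0% = biofilm without compound and 100% = blank killed by clotrimazole plus chlorhexidine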
ERb SRC1 inh – ER-beta (human) coactivator binding inhibition. TR-FRET ER-beta LBD / SRC1-Cy5 peptide binding; receptor agonist-loaded with 1 µM estradiol. inhibition, % at 25.6 µM. 86,000 tested, 1.3% active. AID 633;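 active means compounds whose percent inhibition of the receptor-coactivator binding signal exceeds about 50% in the single-dose screen, limit read from the data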;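 further: 0% = receptor plus peptide wells without compound and 100% = peptide-only wells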
ERa coact inh – ER-alpha (human) coactivator binding inhibition | TR-FRET ER-alpha LBD / SRC-1 peptide, estradiol-bound | inhibition, % at 25.6 µM | 86,000 tested, 1.7% active | P03372; in the data active means inhibition above about 50%;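 further: 0% = receptor plus peptide control and 100% = peptide only without receptor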
MT1-MMP txn act – activates MT1-MMP transcription; HT1080 MT1-MMP promoter luciferase reporter, luminescence, overnight; stronger effect = higher value; activation factor at 10 µM; 86,000 tested, 0.16% active;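 active means activation factor of at least 2 for MT1-MMP transcription at 10 µM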
* marks the source's active call; other numbers are inactive results; / = no result given; [ ] = another dose, or the depositor's remark.

SMILES	EphB4 antag	ERa coact pot	Calb biofilm kill	ERb SRC1 inh	ERa coact inh	MT1-MMP txn act
CC(=O)N1CCn2c3ccc(C)cc3c3cccc1c32	0	98	5	-6	-7	1.5
CC(C(=O)NC1CCCc2ccccc21)N1CCN(Cc2ccc3c(c2)OCO3)CC1 (stereo not drawn)	0	124	6	0	-3	1.1
O=c1c2c3c(sc2nc2sc(CN4CCCCC4)cn12)CCCC3	-2	268*[fluorescence artefact?]	4	29	51*[fluorescence artefact?]	1.3
CCN(CC)C(=O)c1c[nH]c2ccc(S(=O)(=O)Nc3cc(C)cc(C)c3)cc2c1=O	6	26	9	24	56*	1
C=CCC(Nc1ccco1)c1ccccc1 (stereo not drawn)	5	100	3	0	-6	1
Cc1ccc(NC2c3ncccc3C(=O)N2c2ccccc2C)cc1C (stereo not drawn)	-15	543*[fluorescence artefact?]	1	21	-45	1.4
Cn1c(=O)c2c(ncn2CCCc2ccccc2)n(C)c1=O	-1	222*	3	-17	-20	1
CCn1c(SC(C)C(=O)O)nc2sc3c(c2c1=O)CCC3 (stereo not drawn)	/	3	2	92*[fluorescence artefact?]	93*[fluorescence artefact?]	0.9
COc1ccc2[nH]c3c(NCc4ccco4)ncnc3c2c1	4	92	4	0	6	2.1*
CCCc1cc2c(n1Cc1ccc(OC)cc1)C(C)C1CN(C(=O)c3ccccc3)C(C)(C(=O)OC)C21 (stereo not drawn)	/	/	/	/	/	1.1
O=C(COC(=O)Cc1ccc2c(c1)OCCO2)Nc1ccc(S(=O)(=O)N2CCCC2)cc1	-5	/	/	/	/	/
Cc1cc2nc(-c3ccc(SCC(=O)N4CCc5ccccc54)nc3)[nH]c2cc1C	-2	/	/	/	/	/
O=C(NCc1cccnc1)C1c2ccccc2C(=O)N1Cc1ccccc1 (stereo not drawn)	-4	109	8	-2	-6	/
Cc1ccccc1NC(=O)CSc1nnc(-c2ccccc2)n1-c1ccccc1	1	402*[fluorescence artefact?]	3	-5	1	1.3
O=c1cc(C(Cl)(Cl)Cl)oc2c1ccc1ccccc12	2	/	/	/	/	/
Cc1cc(Nc2ccccc2)nn1C(=O)c1ccccc1	5	84	9	7	-4	1.2
CC(NC(=O)c1noc2c1CCCC2)c1ccccc1 (stereo not drawn)	3	122	3	-11	-2	1.1
C=CCn1c(=O)n(CCOC)c(=O)c2sc3ccccc3c21	-4	122	11	7	3	1.1
Cc1ccc(C)c(-n2nnnc2SCC(=O)c2ccc3c(c2)NC(=O)CO3)c1	0	232*[fluorescence artefact?]	-4	2	20	1.1
O=C1c2cccnc2C(=O)N1c1cccc(-c2nc3ccccc3o2)c1	1	59	8	33	53*[fluorescence artefact?]	0.9
Cc1onc(-c2ccccc2Cl)c1C(=O)OCC(=O)Nc1ccc2c(c1)OCO2	/	111	25*	5	7	1.1
N#Cc1c(N)sc(=S)c2c1CCCCC2	-2	51	5	57*[fluorescence artefact?]	36	1
N#CC(C(=O)Nc1ccc(Cl)c(Cl)c1)=C1Nc2ccccc2N1	6	46	2	70*[fluorescence artefact?]	79*[fluorescence artefact?]	1.1
Cc1ccc(C2C(C(=O)c3cc4ccccc4o3)=C(O)C(=O)N2CCCN(C)C)cc1 (stereo not drawn)	/	101	13	0	1	1.2
CC(C)c1cc(N2CCN(C(=O)c3ccco3)CC2)n2c(nc3ccccc32)c1C#N	3	112	5	-4	-4	1
SMILES	EphB4 antag	ERa coact pot	Calb biofilm kill	ERb SRC1 inh	ERa coact inh	MT1-MMP txn act
O=C(Nc1ccc(-n2nncc2-c2ccco2)cc1)c1cc2ccccc2oc1=O	-2	186	0	65*[fluorescence artefact?]	69*	1.1
CCC(Oc1nc2ccccc2nc1-c1ccccc1NC(C)=O)C(=O)c1ccccc1 (stereo not drawn)	-2	/	/	/	/	/
O=C(CSc1nc(Nc2ccccc2)nc(N2CCOCC2)n1)N1CCc2ccccc21	-5	209*	2	4	19	1
O=S(=O)(c1ccc(Cl)c(Cl)c1)c1snnc1-c1ccccc1	1	72	0	2	1	/
C=CCc1cc(C)cc(C)c1OCCn1cncn1	17*	125	6	-1	1	1.1
CCOC(=O)C1CCN(c2c(N(C)Cc3ccco3)c(=O)c2=O)CC1	2	99	22*	-9	-5	1.1
O=C(CSc1nc2ccccc2c(=O)[nH]1)c1cccs1	-5	118	9	16	13	1.1
COc1cccc(-c2ccc(-c3noc(-c4ccccc4F)n3)c(OC)n2)c1	4	191	6	6	22	1.2
CCOc1c(Cl)cc(CNCC(C)C)cc1OC	10	109	59*	-11	-8	1.1
CSc1nnc(N(CCC#N)CCC#N)s1	-2	104	3	1	1	1.1
C[C@H]1C2=C3[C@@H](C[C@H]4C(=O)N(c5ccccc5)C(=O)[C@H]4[C@H]3[C@@]3(Cc4ccccc4)C(=NCCc4c[nH]c5ccccc45)OC(=O)N3C2=O)[C@H]2C(=O)N(c3ccccc3)C(=O)[C@H]21	/	/	/	/	/	1.2
CCN(CC)C(=O)c1sc(NC(=O)c2ccoc2C)c(C(=O)OC)c1C	/	91	-1	0	-12	1.2
COC(=O)c1cc(NC(=O)CN(c2ccc(OC)cc2)S(=O)(=O)c2ccc(F)cc2)ccc1Cl	4	/	/	/	/	/
CCOC(=O)c1c(C)oc2c1c(C(c1cccnc1)N1CCN(C)CC1)c(O)c1ccccc12 (stereo not drawn)	/	51	7	64*[fluorescence artefact?]	77*[fluorescence artefact?]	1.7
Cc1cc(S(=O)(=O)N(Cc2ccccc2)Cc2ccc(N(C)C)cc2)ccc1-n1cnnn1	/	211*	4	14	14	1
O=C(NCc1ccc2c(c1)OCO2)c1cc2ccccc2o1	3	/	/	/	/	/
CCCCOC(=O)Nc1ccc(C(N)=O)cc1	2	100	-1	-6	-6	1.7
CCCc1cc(-n2ccnc2)n2c(nc3ccccc32)c1C#N	-8	105	8	41	66*	1
O=C(Nc1nnc(-c2ccco2)s1)C1CCN(S(=O)(=O)c2ccc(Cl)cc2)CC1	0	410*[fluorescence artefact?]	6	8	11	1.1
O=C(Cc1ccccc1)Nc1nc2ccccc2s1	-2	66	-1	25	23	2*
CC(C)(C)c1nnc2sc(SCC(=O)c3ccccc3)nn2c1=O	-6	100	4	20	-2	1.1
Cc1ccc2cccc(S(=O)(=O)Nc3ccc4c(c3)OCO4)c2n1	5	25	4	75*[fluorescence artefact?]	83*[fluorescence artefact?]	1
COC(=O)[C@@]1(Cc2ccc(OC)cc2)[C@H]2c3cc(C(=O)N(C)C)n(Cc4ccc(OC)c(OC)c4)c3C[C@H]2CN1C(=O)c1ccccc1	/	/	/	/	/	1.2
CC(=O)Nc1ccc(-c2nnc(SCC(=O)n3c4c(c5ccccc53)CCCC4)n2C)cc1	1	256*	5	-15	-24	1.1
